SMILES strings stand for the structures. ± gives the standard deviation of the averaged measurements.

The test system of one test is Caenorhabditis elegans N2 infected with Nematocida parisii ERTm1. The test can be described thus: progeny production relative to DMSO uninfected control; higher = more progeny despite microsporidia infection (inhibition of infection with low host toxicity). Particulars: infection time 6 days; 40 µM. Here is the method: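 Bleach-synchronised C. elegans N2 L1 larvae (100 per well) were grown in 96-well plates in K-medium with 5x E. coli OP50 and 15,000 N. parisii spores/uL, plus Pandemic Response Box compound at 100 uM or 40 uM (1% DMSO), for 6 days at 21 C with shaking. Worms were stained with Rose Bengal, scanned on a flatbed scanner and counted with WorMachine. Progeny production is given as % of the DMSO uninfected control (triplicate wells), so higher values mean the compound restores progeny despite infection.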
Regarding `O=C(Nc1nnc(-c2ccccc2)o1)c1ccc(F)cc1`, the progeny production worked out at 5.03 ± 1.8%.
`O=c1nc(N2CCN(CC3CCCCC3)CC2)sc2c([N+](=O)[O-])cc(C(F)(F)F)cc12` had a progeny production of 4.77 ± 2.5%.
On the same count and under the same terms, the result for `O=C(O)[C@H]1C2CCC(CC2)[C@@H]1Nc1nc(-c2c[nH]c3ncc(F)cc23)ncc1F` reads 8.03 ± 4.7%; that for `Nc1cc(N)c2nc(-c3ccccc3)c(Nc3ccc(F)cc3)nc2c1`, 4.57 ± 1.7%.
Same read-out and setting: the result for `N#Cc1c(F)c(Cl)c(NCc2ccccc2)c(C#N)c1F` reads 32.6 ± 17%; that for `O=C(Nc1ccccc1)N(Cc1cc(Br)ccc1O)c1ccc(F)cc1`, 3.85 ± 1%.
Same read-out and setting: in the case of `CCNC(=O)Nc1cc(-c2ccccc2)c(-c2cncc(C(=O)O)c2)cn1` it was 3.89 ± 0.4%; in that of `CCCCSc1nc(N)c2[nH]c(=O)c(=O)n(Cc3ccccc3)c2n1`, 4.52 ± 1.9%.
`c1cnc(NCc2ccc(CNc3ncccn3)cc2)nc1`: the progeny production is 3.1 ± 0.72%.
`CN(C(=O)C1(c2ccc(Cl)cc2)CCC1)c1ccccc1` had a progeny production of 2.68 ± 1.6%.
`c1ccc(Cn2c(-c3ccccn3)nc3ccccc32)cc1` registered a progeny production of 3.12 ± 1.9%.
Still for that read-out and setting: in the case of `CCc1c(O)nc2ccc(F)cc2c1OCC1CCC1` it was 6.76 ± 3.3%; in that of `NNC(=O)c1ccncc1`, 12.3 ± 5.7%.
Compound `CCCCCOc1ccc(/C=C2\Oc3c(ccc(O)c3O)C2=O)c(O)c1` gave a progeny production of 2.87 ± 0.23%.
Still for that read-out and setting: in the case of `COc1ccc(C)cc1NC(=O)c1ccc(S(=O)(=O)N2CCCCC2)cc1` it was 7.49 ± 1.3%; in that of `O=P(O)(O)C(CCCc1cccc(Oc2ccccc2)c1)S(=O)(=O)O` (stereo not given), 5.45 ± 0.36%.
Still for that read-out and setting: in the case of `Cn1cc(NC(=O)c2cc(NC(=O)c3ccc(/C=C/c4cnc5ccccc5c4)cc3)cn2C)cc1C(=O)NCCN1CCOCC1` it was 7.6 ± 3.5%; in that of `C[C@H](c1cccc2ccccc12)N(C)Cc1ccccc1`, 3.94 ± 1.7%; in that of `COc1cc(Cc2cc(N)nc(N)n2)cc(OC)c1OC`, 5.56 ± 1.2%.
As for `O=[N+]([O-])/C(Br)=C/c1ccc(Br)o1`, the progeny production was 5.77 ± 1.4%.

Staying with this test, now noted: infection time 6 days; 100 µM.
In the case of `O=C(Nc1nnc(-c2ccccc2)o1)c1ccc(F)cc1`, the progeny production was 6.37 ± 4.7%.
The same measure, in the same setting: in the case of `O=c1nc(N2CCN(CC3CCCCC3)CC2)sc2c([N+](=O)[O-])cc(C(F)(F)F)cc12` it was 9.3 ± 5.1%.
Regarding `O=C(O)[C@H]1C2CCC(CC2)[C@@H]1Nc1nc(-c2c[nH]c3ncc(F)cc23)ncc1F`, the progeny production worked out at 14.2 ± 12%.
On the same count and under the same terms, in the case of `Nc1cc(N)c2nc(-c3ccccc3)c(Nc3ccc(F)cc3)nc2c1` it was 23.5 ± 17%; in that of `N#Cc1c(F)c(Cl)c(NCc2ccccc2)c(C#N)c1F`, 15 ± 3.8%; in that of `O=C(Nc1ccccc1)N(Cc1cc(Br)ccc1O)c1ccc(F)cc1`, 17.4 ± 13%.
In turn, `CCNC(=O)Nc1cc(-c2ccccc2)c(-c2cncc(C(=O)O)c2)cn1` came in with a progeny production of 28.1 ± 28%.
On the same count and under the same terms, in the case of `CCCCSc1nc(N)c2[nH]c(=O)c(=O)n(Cc3ccccc3)c2n1` it was 20.2 ± 11%; in that of `c1cnc(NCc2ccc(CNc3ncccn3)cc2)nc1`, 9.59 ± 5.8%; in that of `CN(C(=O)C1(c2ccc(Cl)cc2)CCC1)c1ccccc1`, 14.9 ± 2.4%.
Same read-out and setting: in the case of `c1ccc(Cn2c(-c3ccccn3)nc3ccccc32)cc1` it was 4.55 ± 2.1%.
The same measure, in the same setting: in the case of `CCc1c(O)nc2ccc(F)cc2c1OCC1CCC1` it was 16.2 ± 9.1%; in that of `NNC(=O)c1ccncc1`, 14.7 ± 5.8%.
`CCCCCOc1ccc(/C=C2\Oc3c(ccc(O)c3O)C2=O)c(O)c1` had a progeny production of 11.2 ± 7%.
Compound `COc1ccc(C)cc1NC(=O)c1ccc(S(=O)(=O)N2CCCCC2)cc1` returned a progeny production of 19.4 ± 16%.
Regarding `O=P(O)(O)C(CCCc1cccc(Oc2ccccc2)c1)S(=O)(=O)O` (stereo not given), the progeny production was 8.22 ± 4.1%.
`Cn1cc(NC(=O)c2cc(NC(=O)c3ccc(/C=C/c4cnc5ccccc5c4)cc3)cn2C)cc1C(=O)NCCN1CCOCC1` returned a progeny production of 15.5 ± 5.6%.
Still for that read-out and setting: in the case of `C[C@H](c1cccc2ccccc12)N(C)Cc1ccccc1` it was 12.4 ± 7.8%.
Still for that read-out and setting: the result for `COc1cc(Cc2cc(N)nc(N)n2)cc(OC)c1OC` reads 19.2 ± 12%; that for `O=[N+]([O-])/C(Br)=C/c1ccc(Br)o1`, 26.4 ± 9.5%.

The values above are taken from the supplement of paper PMC10732440.
